Laboratory results as given in the supplement of paper PMC10981050.
“And” between values parts separate entries of the source, which are not always exact repeats. Identical values can stand only once.

What was measured:
Assay in all cases: cell viability relative to vehicle control; higher = less cytotoxic
Settings in all cases: 10 µM
[1] = tested on: K562
Outline: (§1)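 CRISPR-edited SRSF2 P95 mutant and isogenic wild-type clones of four leukaemia lines were screened against Selleck bioactive, kinase and epigenetic probe libraries, with identity-inconsistent compounds removed. Compounds were acoustically dispensed into 384-well plates at a single 10 µM dose, with 2000 cells in 50 µL medium per well. After 48 h, supernatant was removed and CellTiter-Glo luminescence was read. Viability was expressed as percent of the on-plate DMSO vehicle control, analysed in Genedata Screener.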

[2] = tested on: MARIMO
Outline: as §1

[3] = tested on: MOLM14
Outline: as §1

[4] = tested on: OCI-AML2
Outline: as §1

Row | Structure (SMILES) | cell viability ([1]; SRSF2 genotype: SRSF2 P95H/wt) | cell viability ([1]; SRSF2 genotype: SRSF2 wt/wt) | cell viability ([2]; SRSF2 genotype: SRSF2 P95H/wt) | cell viability ([2]; SRSF2 genotype: SRSF2 wt/wt) | cell viability ([3]; SRSF2 genotype: SRSF2 P95H/wt) | cell viability ([3]; SRSF2 genotype: SRSF2 wt/wt) | cell viability ([4]; SRSF2 genotype: P95H/wt) | cell viability ([4]; SRSF2 genotype: wt/wt)
1 | C[C@@H](O[C@H]1OCCN(Cc2n[nH]c(=O)[nH]2)[C@H]1c1ccc(F)cc1)c1cc(C(F)(F)F)cc(C(F)(F)F)c1 [Aprepitant (MK-0869)] | 52.7% and 46% | 56.8% | 73% | 56.1% | 56.2% | 64.3% | 45.8% | 56.8%
2 | CC(C)(C)OC(=O)N[C@@H]1CCCC[C@H]1N [(1R,2R)-trans-N-Boc-1,2-cyclohexanediamine] | 104% and 108% | 98.6% | 101% | 104% | 101% | 105% | 114% | 104%
3 | CC1=CC(=O)CC(C)(C)C1(O)/C=C/C(C)=C\C(=O)O (stereo not given) [Abscisic Acid (Dormin)] | 102% and 99.2% | 98.1% | 101% | 110% | 104% | 101% | 105% | 102%
4 | C#Cc1cccc(Nc2ncnc3cc(OCCOC)c(OCCOC)cc23)c1 [Erlotinib(OSI-744)] | 83.5% and 94.5% | 84.8% | 75.9% | 84.8% | 79% | 84.6% | 77.9% | 84.4%
5 | CN(C)CC(c1ccc(O)cc1)C1(O)CCCCC1 (stereo not given) [Desvenlafaxine Succinate] | 96.4% and 90.5% | 101% | 98.4% | 103% | 98.4% | 100% | 100% | 90%
6 | O=C(O)c1ccc2c3c1cccc3c(=O)n1c3ccccc3nc21 | 104% and 102% | 102% | 107% | 106% | 96.6% | 99.9% | 104% | 97.5%
7 | COc1cc(OCc2cccc(-c3ccccc3)c2C)cc(OC)c1CN1CCCC[C@H]1C(=O)O [PD-1/PD-L1 inhibitor 1] | 87.3% and 92.7% | 100% | 83.7% | 85.2% | 89.8% | 95.3% | 68.2% | 73.2%
8 | O=C(O)c1c[nH]c2ccccc12 [Indole-3-carboxylic acid] | 103% and 92% | 100% | 97.8% | 110% | 94.3% | 101% | 92.3% | 114%
9 | CN[C@H]1C(=O)N[C@@H]2Cc3ccc(cc3)Oc3cc4cc(c3O[C@@H]3O[C@H](C(=O)O)[C@@H](O)[C@H](O)[C@H]3NC(=O)CCCCCCCCC(C)C)Oc3ccc(cc3Cl)[C@@H](O)[C@@H]3NC(=O)[C@H](NC(=O)[C@@H]4NC(=O)[C@@H](NC2=O)c2cc(cc(O)c2Cl)Oc2cc1ccc2O)c1ccc(O)c(c1)-c1c(O[C@H]2O[C@H](CO)[C@@H](O)[C@H](O)[C@@H]2O)cc(O)cc1[C@@H](C(=O)NCCCN(C)C)NC3=O [Dalbavancin] | 97.1% and 89.6% | 94.9% | 95.8% | 103% | 96.6% | 97.9% | 86.5% | 106%
10 | C=C[C@@](C)(/C=C/c1ccc(O)cc1)CCC=C(C)C [Bakuchiol] | 98.5% and 98.7% | 95.3% | 87.8% | 83% | 87.3% | 90.1% | 83.1% | 81.6%
11 | CC(=O)N[C@@H](CC(C)C)C(=O)N[C@@H](CC(C)C)C(=O)N[C@H](C=O)CCCNC(=N)N [Leupeptin Hemisulfate] | 94.1% and 83.4% | 86.2% | 90.8% | 97.3% | 85.8% | 90.1% | 97.4% | 97.7%
12 | CCc1ccc(-c2nc(CSCC(=O)NCCc3ccccc3)c(C)o2)cc1 | 89.7% and 94% | 94.9% | 84.1% | 99.9% | 87.5% | 96.8% | 74.5% | 91.2%
13 | O=C1C(c2[nH]c3ccccc3c2O)=Nc2ccccc21 [Indigo] | 105% and 106% | 94.6% | 100% | 108% | 93% | 99.8% | 90% | 106%
14 | Nc1nc(F)nc2c1ncn2[C@@H]1O[C@H](CO)[C@@H](O)[C@@H]1O [Fludarabine (Fludara)] | 102% and 107% | 100% | 64.5% | 77.6% | 65.7% | 82.8% | 4.58% | 5.52%
15 | Cc1c(OCC(F)(F)F)ccnc1C[S+]([O-])c1nc2ccccc2[nH]1 (stereo not given) [Lansoprazole] | 98% and 96.2% | 90% | 98.6% | 104% | 103% | 95.5% | 91.7% | 102%
16 | COc1c(C)c(C(=O)c2ccc(N)c(C(=O)O)c2)n2ccccc12 | 106% and 97.6% | 101% | 102% | 110% | 105% | 108% | 97.6% | 106%
17 | COc1ccc(C(=O)Nc2sc3c(c2C(N)=O)CCCC3)cc1OC | 95.4% and 96.5% | 91.5% | 93.8% | 91.9% | 79.8% | 93% | 85.2% | 81.4%
18 | O=C(c1cccc(Br)c1)N1CCC(N2CCCC2)CC1 | 105% and 98.6% | 91.6% | 92.3% | 110% | 105% | 105% | 87.9% | 101%

Row | Structure (SMILES) | cell viability ([1]; SRSF2 genotype: SRSF2 P95H/wt) | cell viability ([1]; SRSF2 genotype: SRSF2 wt/wt) | cell viability ([2]; SRSF2 genotype: SRSF2 P95H/wt) | cell viability ([2]; SRSF2 genotype: SRSF2 wt/wt) | cell viability ([3]; SRSF2 genotype: SRSF2 P95H/wt) | cell viability ([3]; SRSF2 genotype: SRSF2 wt/wt) | cell viability ([4]; SRSF2 genotype: P95H/wt) | cell viability ([4]; SRSF2 genotype: wt/wt)
19 | O=c1[nH]cnc2[nH]ncc12 [Allopurinol Sodium (Aloprim)] | 90.9% and 86.7% | 90.5% | 89.1% | 93.1% | 86.6% | 91% | 90.6% | 95.1%
20 | N#Cc1c(Oc2ccc(F)c(NC(=O)Cc3cccc(C(F)(F)F)c3)c2)ccc2nc(NC(=O)C3CC3)sc12 | 12.9% and 18.9% | 19% | 40.9% | 36.8% | 36.6% | 25.9% | 31.6% | 36.8%
21 | CN1CCN(Cc2ccc(NC(=O)Nc3ccc(Oc4cc(NC(=O)C5CC5)ncn4)cc3)cc2C(F)(F)F)CC1 | 21.2% and 19% | 20.5% | 1.8% | 1.13% | 0.31% | 0.31% | 0.36% | 1.73%
22 | O=C1CCC[C@@H]2[C@H]3CCC[N+]4([O-])CCC[C@@H](CN12)[C@@H]34 (stereo not given in full) [Oxymatrine (Matrine N-oxide)] | 105% and 96.8% | 99% | 101% | 98.9% | 100% | 98.2% | 97.7% | 96.5%
23 | N[C@@H](Cc1c[nH]c2ccc(O)cc12)C(=O)O [5-hydroxytryptophan (5-HTP)] | 106% and 102% | 94.2% | 99.8% | 103% | 93.3% | 99.1% | 94.5% | 104%
24 | CCNC(=O)c1noc(-c2cc(Cl)c(O)cc2O)c1-c1ccc(OC)cc1 | 20.7% and 32.8% | 25.5% | 31.9% | 25.1% | 2.02% | 2.25% | 16.2% | 20.2%
25 | CCCC(CCC)C(N)=O [Valpromide] | 96.1% and 94.6% | 100% | 99.5% | 101% | 102% | 99.5% | 95% | 107%
26 | Nc1nc(N)c2nc(-c3cccc(O)c3)cnc2n1 | 80.3% and 89.9% | 83.4% | 63.7% | 59.2% | 57.2% | 57.8% | 48.7% | 53.1%
27 | COc1ccc(C=O)c(O)c1 [4-Methoxysalicylaldehyde] | 97.5% and 89.5% | 97.8% | 93.5% | 102% | 99.4% | 95.9% | 97% | 92%
28 | C#CC[C@H](c1nc2cc(Cl)ccc2c(=O)n1Nc1ccccc1)N(CCCN)C(=O)c1cccc(Cl)c1F | 0.47% and 0.44% | 0.4% | 0.46% | 0.55% | 0.39% | 0.42% | 0.41% | 0.45%
29 | C[C@@H]1CC[C@@]2(OC1)O[C@H]1C[C@H]3[C@@H]4CC=C5C[C@@H](O)C[C@@H](O)[C@]5(C)[C@H]4CC[C@]3(C)[C@H]1[C@@H]2C [Ruscogenin] | 96.3% and 102% | 98% | 98.9% | 103% | 103% | 110% | 89.2% | 94.3%
30 | CC(=O)O[C@]1(C)CC[C@@]23C[C@H]1C(C)(C)[C@@H]2CC[C@H]3C [Cedryl acetate] | 102% and 105% | 104% | 103% | 117% | 101% | 106% | 112% | 110%
31 | COc1cc2oc(=O)ccc2cc1O [Isoscopoletin] | 95.2% and 95.4% | 96.4% | 95.6% | 94.7% | 104% | 97.2% | 97.1% | 93.8%
32 | CCCCCCNC(=O)Nc1ccc(S(=O)(=O)Nc2ccc(CCNC[C@H](O)COc3ccc(O)cc3)cc2)cc1 | 72.8% and 83.3% | 82.8% | 89.2% | 91.4% | 75.5% | 75.4% | 74.2% | 71%
33 | C[C@@H](O)[C@H]1C(=O)N2C(C(=O)O)=C([C@H]3CCCO3)S[C@H]12 [Faropenem Sodium] | 89.8% and 77.8% | 82% | 88.3% | 94.3% | 88.3% | 90.3% | 87.1% | 97.4%
34 | O=C(/C=C/n1cnc(-c2cc(C(F)(F)F)cc(C(F)(F)F)c2)n1)N1CC(F)(F)C1 | 27.6% and 15.9% | 11.8% | 35.7% | 36.6% | 2.44% | 1.55% | 1.41% | 2.6%
35 | COc1ccc(O)cc1 [Mequinol] | 103% and 95.3% | 106% | 91.1% | 100% | 95.6% | 96.9% | 90.4% | 103%
